This note sets out measurements from the supplement of paper PMC12350171.

Counter-ions that a name gives are not always drawn. Values without a mark were called inactive.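 The calls were made as follows: active = AUC significantly below DMSO controls by Student t-fit with adjusted P under 0.01; inactive = not significantly reduced.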

The assay deals with Haemophilus parainfluenzae. The assay is described as follows: growth AUC normalised to DMSO control (fraction of control); higher = less growth inhibition, active = hit call of the paper. To be noted: 20 µM. In short, it runs like this:
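Pathogens passaged twice anaerobically were inoculated at a starting OD578 of 0.01 into pre-reduced mGAM plates with drug at 20 μM and 1% DMSO, sealed with breathable membranes. Haemophilus parainfluenzae medium was supplemented with hemin and NAD. OD578 was read hourly for 24 h, with three biological replicates. Growth-curve AUC was computed by the trapezoidal rule up to the exponential-to-stationary transition and normalised to DMSO controls on the same plate.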
`OCCN1CCN(CCCN2c3ccccc3Sc3ccc(C(F)(F)F)cc32)CC1` [Fluphenazine dihydrochloride]: the “growth AUC normalised to DMSO control” value was 0.999.
On to `CO/N=C(\C(=O)N[C@@H]1C(=O)N2C(C(=O)O)=C(C[N+]3(C)CCCC3)CS[C@H]12)c1csc(N)n1` [Cefepime hydrochloride], for which the “growth AUC normalised to DMSO control” value is 0.0407 (active).
`O=C(Cn1ccnc1[N+](=O)[O-])NCCO` [Etanidazole]: the “growth AUC normalised to DMSO control” value is 0.929.
`CC(=O)OCC(=O)[C@@]1(O)CC[C@H]2[C@@H]3CCC4=CC(=O)CC[C@]4(C)[C@@]3(F)[C@@H](O)C[C@@]21C` [Fludrocortisone acetate]: the “growth AUC normalised to DMSO control” value was 1.02.
With `CC(C)NCC(O)c1ccc(NS(C)(=O)=O)cc1` (configuration not stated) [Sotalol hydrochloride], the “growth AUC normalised to DMSO control” value is 1.
In the case of `Cc1ncc(CO)c(CO)c1O` [Pyridoxine hydrochloride] it was 0.958.
As for `C[C@]12CC[C@H]3[C@@H](CCC4=CC(=O)CC[C@@]43C)[C@@H]1CC[C@@H]2C(=O)CO` [Deoxycorticosterone], the “growth AUC normalised to DMSO control” value was 1.04.
As to `CC1(C)S[C@@H]2[C@H](NC(=O)[C@H](N)c3ccc(O)cc3)C(=O)N2[C@H]1C(=O)O` [Amoxicillin], the “growth AUC normalised to DMSO control” value was 0.0371 (active).
In the case of `CCCCCCCCNC(C)C(O)c1ccc(SC(C)C)cc1` (configuration not stated) [Suloctidil] it was 0.986; in that of `NC[C@H]1CC[C@H](C(=O)O)CC1` [Tranexamic acid], 1.04.
For `CCN(CC)CCc1nc(-c2ccccc2)no1` [Oxolamine citrate salt], the “growth AUC normalised to DMSO control” value is 1.05.
Consider `NC(=O)N1c2ccccc2CC(=O)c2ccccc21` [Oxcarbazepine], for which the “growth AUC normalised to DMSO control” value was 0.954.
With `COc1cc2nc(N3CCN(C(=O)C4CCCO4)CC3)nc(N)c2cc1OC` (configuration not stated) [Terazosin hydrochloride], the “growth AUC normalised to DMSO control” value is 0.978.
`Cc1scc2c1N(C(=O)CN1CCN(C)CC1)c1ccccc1NC2=O` [Telenzepine dihydrochloride]: the “growth AUC normalised to DMSO control” value is 1.
Take `CCc1cccc2c3c([nH]c12)C(CC)(CC(=O)O)OCC3` (configuration not stated) [Etodolac]: the “growth AUC normalised to DMSO control” value is 1.02.
Consider `CN(N=O)C(=O)N[C@H]1C(O)O[C@H](CO)[C@@H](O)[C@@H]1O` (mixture of isomers) [Streptozotocin], for which the “growth AUC normalised to DMSO control” value is 0.172 (active).
On to `Oc1ncnc2[nH]ncc12` [Allopurinol], for which the “growth AUC normalised to DMSO control” value was 1.01.
`CC1(C)S[C@@H]2[C@H](NC(=O)[C@H](C(=O)O)c3ccsc3)C(=O)N2[C@H]1C(=O)O` [Ticarcillin sodium]: the “growth AUC normalised to DMSO control” value was 0.0663 (active).
Next, `CN1CC2c3ccccc3Oc3ccc(Cl)cc3C2C1` (configuration not stated) [Asenapine maleate]: 0.851 (active); `Clc1ccccc1C(c1ccccc1)(c1ccccc1)n1ccnc1` [Clotrimazole]: 0.968; `N=C(N)NCCN1CCCCCCC1` [Guanethidine sulfate]: 1.03.
For the molecule `CC1(C)S[C@@H]2[C@H](NC(=O)[C@H](NC(=O)N3CCNC3=O)c3ccccc3)C(=O)N2[C@H]1C(=O)O` [Azlocillin sodium salt], the “growth AUC normalised to DMSO control” value was 0.0396 (active).
As to `CCc1nn(CCCN2CCN(c3cccc(Cl)c3)CC2)c(=O)n1CCOc1ccccc1` [Nefazodone hydrochloride], the “growth AUC normalised to DMSO control” value is 0.942.
As to `NCCc1cc[nH]n1` [Betazole hydrochloride], the “growth AUC normalised to DMSO control” value is 1.
On to `NC1CCN(c2nc3c(cc2F)c(=O)c(C(=O)O)cn3-c2ccc(F)cc2F)C1` (configuration not stated) [Tosufloxacin hydrochloride], for which the “growth AUC normalised to DMSO control” value was 0.0424 (active).
In the case of `Clc1ccc(CSC(Cn2ccnc2)c2ccc(Cl)cc2Cl)cc1` (configuration not stated) [Sulconazole nitrate] it was 1.08; in that of `C=C1/C(=C\C=C2/CCC[C@]3(C)[C@@H]([C@H](C)/C=C/[C@@H](O)C4CC4)CC[C@@H]23)C[C@@H](O)C[C@@H]1O` [Calcipotriene], 0.836; in that of `CCCCCCCCCCCCCCCC[N+](C)(C)CCN(Cc1ccc(OC)cc1)c1ncccn1` [Thonzonium bromide], 0.978.
With `CN1CCCCC1CCN1c2ccccc2Sc2ccc([S+](C)[O-])cc21` (configuration not stated) [Mesoridazine besylate], the “growth AUC normalised to DMSO control” value was 0.987.
Consider `CCCCOc1ccc(CC(=O)NO)cc1` [Bufexamac], for which the “growth AUC normalised to DMSO control” value was 1.
On to `CC(CN1c2ccccc2Sc2ccccc21)N(C)C` (configuration not stated) [Promethazine hydrochloride], for which the “growth AUC normalised to DMSO control” value was 0.954.
Next, `O=C(Nc1ccc([N+](=O)[O-])cc1Cl)c1cc(Cl)ccc1O` [Niclosamide]: 0.046 (active).
